Screening data as filed in PubChem BioAssay.
TGFb SMAD3 inh – inhibitors of TGF-b signaling; HepG2 CAGA-GFP TGF-b/SMAD3 reporter, GFP fluorescence, 18 h; TGF-beta stimulated, 500 pg/mL final; Potency, µM (series often up to 46.1 µM), usual class: inhibitors; 410,000 compounds, 1.2% hits; note: nearly all actives have a fitted effect of over 65% in size
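Smad-responsive CAGA-GFP expression was quantified in HEPG2 cells exposed to compounds and 500 pg/mL final TGF-beta for 18 h at 37 degrees C; unstimulated wells defined full inhibition.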
IL-1B inflam inh – blocks inflammasome-driven IL-1 beta release; THP-1 LPS/ATP IL-1B secretion, AlphaLISA, 16 h; stronger effect = lower value; activity change, % at 57.5 µM; 360,000 compounds, 4.7% hits; in the data active = activity change below about -50%; inconclusive = mostly about -30% to -49%
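Secreted IL-1B measured by AlphaLISA bead assay after 16 h compound exposure of THP-1 cells; compounds (final up to 57.5 uM) added 1 h before LPS (250 ng/mL) and ATP (1.25 mM) stimulation; lower signal means less secretion.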
DT40 TDP1 CPT – DT40-hTDP1 cell growth loss with CPT; AID 686979; Potency, µM (titrated, usually from 46.2 µM), hits mostly inhibitors; chicken DT40 Tdp1-/-;hTDP1 cells + 20 nM CPT, ATP luminescence, 48 h; 420,000 compounds, 12% hits; note: nearly all actives have a fitted effect of over 55% in size
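Chicken DT40 Tdp1-/- cells stably complemented with human TDP1 were seeded at 400 cells/well in medium containing 20 nM camptothecin, exposed to pin-transferred compounds, and grown at 37 °C for at least 48 hr. Viability was read as ATP luminescence.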
HepG2 viability – HepG2 cytotoxicity, counter-screen for TGF-b inhibitors | HepG2 CAGA-GFP viability, ATP luminescence, 18 h | Potency, µM (highest dose often 46.1 µM), hits mostly cytotoxic | 410,000 compounds, 0.76% hits | AID 588856
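CellTiter-Glo luminescence gave cytotoxicity after 18 hours at 37 degrees C. The cells were HepG2 CAGA-GFP in 1% FBS DMEM, stimulated with 500 pg/mL TGF-beta after compound addition. %Activity was normalised to no-cell wells (complete cell-killing) and DMSO (no toxicity), and curves were fitted and classified.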
S-ASM inh – human S-ASM enzyme inhibition; P17405; placental ASM, HMU-PC fluorogenic substrate, 60 min; Potency, µM (titrated, usually from 57.5 µM), actives largely listed as inhibitors; 340,000 compounds, 0.006% hits; AID 504937
Target sequence (P17405 47-631 limits assumed): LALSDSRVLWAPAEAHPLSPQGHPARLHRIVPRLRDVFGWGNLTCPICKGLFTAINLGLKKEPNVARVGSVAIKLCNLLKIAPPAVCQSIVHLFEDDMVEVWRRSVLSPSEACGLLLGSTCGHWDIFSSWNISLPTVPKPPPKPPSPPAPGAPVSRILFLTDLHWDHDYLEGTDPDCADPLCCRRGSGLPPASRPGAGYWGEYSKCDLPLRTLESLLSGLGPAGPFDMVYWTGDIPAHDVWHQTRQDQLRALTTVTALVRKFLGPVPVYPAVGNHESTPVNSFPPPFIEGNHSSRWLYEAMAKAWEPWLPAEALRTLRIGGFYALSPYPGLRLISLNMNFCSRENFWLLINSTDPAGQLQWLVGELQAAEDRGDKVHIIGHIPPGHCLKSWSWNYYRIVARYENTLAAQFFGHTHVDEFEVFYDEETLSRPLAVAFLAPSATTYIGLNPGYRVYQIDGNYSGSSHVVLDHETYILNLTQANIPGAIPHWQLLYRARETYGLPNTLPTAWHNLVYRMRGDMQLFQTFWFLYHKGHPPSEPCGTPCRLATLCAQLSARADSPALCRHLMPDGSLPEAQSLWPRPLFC
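Fluorescence read-out (Ex 386 nm, Em 447 nm) after stopping the reaction at pH 10. Enzyme: ASM from human placenta; substrate HMU-PC0, 9 uM final; 60 min, 37 °C. Compound preincubation 10 min, ambient temperature.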
DT40 TDP1 no CPT – qHTS for Inhibitors of human tyrosyl-DNA phosphodiesterase 1 (TDP1): qHTS in cells in absence of CPT; DT40 Tdp1-/- hTDP1 cells, no CPT, ATP luminescence, 48 h; Potency, µM (series often up to 46.2 µM), actives largely listed as inhibitors; 420,000 compounds, 15% hits; note: nearly all actives have a fitted effect of over 55% in size
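Seeded 400 DT40-hTDP1 cells/well (vehicle DMSO, no 20 nM CPT); pinned compounds; ≥48 hr at 37 °C; CellTiter-Glo luminescence as viability measure.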
Hits are given with their value; - = inactive; ? = inconclusive; . = not tested or not shown; [ ] = another dose, or the depositor's remark. Most compounds without a hit are left out; they make up all but 19% or so of the library. Unless noted, calls come from the whole dose curve; as a rule, active = well fitted curve in the direction sought with a large enough effect; inconclusive = small, poorly fitted or top-dose-only effect, or another doubt; inactive = no such curve, though single readings can be large; an effect the other way counts as inactive or inconclusive.

SMILES	TGFb SMAD3 inh	IL-1B inflam inh	DT40 TDP1 CPT	HepG2 viability	S-ASM inh	DT40 TDP1 no CPT
CCOc1ccccc1NC(=O)c1sc2nc(C)nc(N3CCOCC3)c2c1C	-	-	-	-	-	?
CC(C)N1CCC(N2CCN(CCCc3ccccc3)CC2CCO)CC1 (stereo unspecified)	-	-	-	3.2µM	-	?
CNc1ccc(S(=O)(=O)NCC(=O)NCCCc2ccccc2)cc1[N+](=O)[O-]	-	-	?	-	-	?
Cc1cccc(C(=O)N2CCN(c3ncnc4c3cnn4-c3ccccc3)CC2)c1	-	-57	?	-	-	?
COc1ccc(Cl)cc1C(=O)NC1CC(C)(C)NC(C)(C)C1	-	-	-	-	.	-
Cc1ccn2c(CNCc3cnn(C)c3)c(C(=O)N3CCCCCC3)nc2c1	-	-	-	-	-	-
Cc1cccc(OCc2nnc(SCC(=O)N(c3ccccc3)C3CCS(=O)(=O)C3)o2)c1 (stereo unspecified)	-	-	?	-	-	-
CCn1cc(/C=C/C(=O)Nc2ccc(C)cc2Br)cn1	-	-	-	-	-	?
C=Cc1cccc(NC(=O)c2ccc(NC(=O)c3ccco3)cc2)c1	-	-	15µM	-	-	6.5µM
CC1C=CCC2C(=O)N(c3cccc(C(=O)Nc4ccc(F)cc4)c3)C(=O)C12 (stereo unspecified)	-	-	-	-	-	-
COc1ccc(NC(=O)CSc2nnc(C3CCCCC3)n2-c2ccccc2)cc1	-	-	14.6µM	-	-	18.4µM
Cc1nn2c(=O)cc(COC(=O)Cc3ccccc3)nc2s1	-	.	-	-	.	-
Cc1c(-c2ccccc2)oc2c(C(=O)N3CCN(c4ccc([N+](=O)[O-])cc4)CC3)cccc2c1=O	-	-	16.4µM	-	-	20.6µM
COc1ccc(C(=O)Nc2nc(-c3nnn(-c4ccc(C(C)C)cc4)c3C)ns2)cc1	?	.	13µM	-	.	16.4µM
CCOc1ccc(OCCOC(=O)C2CCN(S(=O)(=O)c3ccc(C)c(C)c3)CC2)cc1	-	-	-	-	-	-
COCCN(CC(=O)Nc1cccc(C)c1C)C(=O)C1CCN(S(=O)(=O)c2ccccc2)CC1	?	-	?	-	-	-
O=C(COc1cccc2c1CCN(Cc1ccc(Br)cc1)C2=O)N1CCOCC1	-	-62.9	?	-	-	23.1µM
CCOc1ccc(-n2cc(-c3ccccc3)c3c(NC4CCCC4)ncnc32)cc1	?	.	15µM	-	.	13µM
COc1ccc(CCNC(=O)c2cc3c(=O)n(C)c4ccccc4c3n2C)cc1OC	-	-	?	-	-	16µM
CC(C)CC(NS(=O)(=O)c1ccccc1)C(=O)O (stereo unspecified)	-	-	-	-	-	-
CC(=O)O[C@@H]1CC2CCC1(C)C2(C)C (stereo partly specified)	.	.	-	.	.	-
CC(=O)N(C(C)=O)c1ccc2c(c1)OCCO2	-	-	-	-	.	-
O=C(NC1CCCC1)C(c1ccccc1)n1c(-c2cccs2)nc2ccccc21 (stereo unspecified)	.	-	?	.	.	?
CCCNCC1C(Oc2ccc(Cl)cc2Cl)C(=O)N1c1cccc(C)c1C (stereo unspecified)	?	-53.1	?	-	-	18.4µM
Cc1c(C(=O)NCc2ccc3c(c2)OCO3)oc2ccc(S(=O)(=O)N3CCC(C)CC3)cc12	-	-	14.6µM	-	-	14.6µM
SMILES	TGFb SMAD3 inh	IL-1B inflam inh	DT40 TDP1 CPT	HepG2 viability	S-ASM inh	DT40 TDP1 no CPT
CC(N)c1csc(Nc2nccc(C(F)(F)F)n2)n1 (stereo unspecified)	-	-	-	-	.	?
Cc1ccccc1NC(=O)c1ccc(-c2ccc(Cl)cc2Cl)o1	?	-	?	-	-	13µM
CC(=O)OCC(=O)Nc1ccc([N+](=O)[O-])cc1Cl	-	-	-	-	-	-
COc1ccccc1C1CN(Cc2c(O)cccc2OC)Cc2ccccc2O1 (stereo unspecified)	.	.	-[9.04 µM]	.	.	-
Cc1cc(C)c2c(c1)c(C)cc1nnc(SCC(=O)c3ccccc3)n12	-	.	?	-	.	?
CN(C(=S)Nc1cccnc1)c1ccc(O)cc1	-	-	-	-	-	?
Cc1ccc(S(=O)(=O)c2nnn3c2nc(NC(C)C)c2sccc23)cc1	10µM	.	-	15.8µM	.	-
CCCCOc1ccc(C2=NNC(=O)CC2)cc1	?	-	-	-	-	-
Cc1ccc(C)c(NC(=O)Cn2c(=O)n(Cc3ccccc3)c(=O)c3oc4ccccc4c32)c1	-	.	4.6µM	-	.	5.8µM
CCCCCCCNC(=O)C1(CC2CC(c3ccc(Cl)cc3)=NO2)CCN(C(=O)c2cc(OCC)c(OCC)c(OCC)c2)CC1 (stereo unspecified)	-	-	21µM	-	-	10µM
COc1ccccc1/C=C/C=N/n1c(-c2ccccc2)n[nH]c1=S	-	-	?	-	-	20.6µM
CCCOc1ccc(C2=NC(c3ccncc3)=Nc3ccc(C)cc3N2)cc1	-	.	?	-	.	?
Cc1ccc2ncc(C(=O)N3CCN(c4ccccc4F)CC3)c(=O)n2c1	-	.	-	-	.	-
CCN(CC)c1ccc(/C=N/N(c2ccccc2)c2ccccc2)c(O)c1	-	-	?	-	-	?
Cc1onc(-c2ccccc2)c1C(=O)O/N=C(\N)c1ccc([N+](=O)[O-])o1	13µM	-	16µM	13µM	-	15µM
CC(=O)Nc1ccc(-c2ccnc3c2CC(C)(C(=O)Nc2cccc(Oc4ccccc4)c2)O3)cc1 (stereo unspecified)	-	-	26µM	-	.	16µM
Cc1cccc(-c2nc3scc(CCNS(=O)(=O)c4ccc5c(c4)OCCO5)n3n2)c1	?	.	23µM	-	.	?
N#C/C(=C\c1ccc(C(=O)O)cc1)c1ccccn1	?	-	-	-	-	-
COc1ccccc1Oc1ccc(-c2cnc3ccccc3n2)cc1[N+](=O)[O-]	-	-	23µM	-	-	7.3µM
O=C1c2ccccc2S(=O)(=O)c2cc(C(=O)N3CCC(C(=O)N4CCCCC4)CC3)ccc21	-	-	-	-	-	-
COc1cc(-c2csc(C)n2)ccc1O	-	-	-	-	-	-
Cc1cccc(-c2onc3ccc(C4(C)OCCO4)cc23)c1	-	-	?	-	-	15µM
Cc1cccc(CNC(=O)CCCn2c(=O)c3cccn3c3ccc(F)cc32)c1	-	.	?	-	.	23.1µM
COc1cc(OC)c(N(C)S(=O)(=O)c2cccc(C(=O)NCc3cccs3)c2)cc1Cl	-	-	?	-	.	?
O=c1c2ccccc2c(C=Nc2ccc(O)cc2)c(O)n1-c1nccs1	-	-	?	-	-	?
COc1ccc(C(=O)NC23CC4CC(CC(C4)C2)C3)cc1	-	-	-	-	-	-
